# Measured values published in PubChem BioAssay.
# A number with no mark means an inactive call. For some of these results: Entries with a potency or affinity are not part of this list. Active and inactive are the calls of the source. Unless noted, how the calls were made is not given here.
# What was measured:
# [1] = antimalarial activity against Dd2 strain (AID 2302;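 active means growth inhibition above 50% at the single 2 µM test dose, taken to imply half-maximal potency below 2 µM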;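 further: 0% = DMSO untreated growth and 100% = chloroquine plus artemisinin killed control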); conditions: P. falciparum Dd2 in RBCs, LDH growth readout, 72 h; at 2 µM; hits give high values
# [2] = HepG2 cytotoxicity, primary screen, cytotoxicity control for P. falciparum antimalarial project, cell-based, ATP luminescence (AID 2303;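 active means inhibition above 50%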;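 further: 0% = DMSO wells and 100% = digitonin-killed cells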); conditions: HepG2 viability, 24-48 h, at 10 µM, hits give high values
# [3] = target: L-lactate dehydrogenase (Plasmodium falciparum (isolate CDC / Honduras)) (UniProt Q27743); experiment: PfLDH activity inhibition – cell lysate, 3D7 strain, counter-screen for P. falciparum growth inhibition project (AID 2304);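 further: 0% = vehicle and 100% = reference inhibitor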; conditions: P. falciparum 3D7 crude extract, LDH APAD/NBT absorbance; at 2 µM; hits give high values
# [4] = inhibition of 3D7 malaria parasite growth – strain 3D7 (AID 2306);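 further: 0% = DMSO wells and 100% = chloroquine plus artemisinin control wells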; conditions: P. falciparum 3D7 erythrocytic growth, LDH absorbance, 72 h; at 2 µM; hits give high values
# [5] = target: Calcium-dependent protein kinase 1 (Plasmodium falciparum (isolate 3D7)) (UniProt P62344); experiment: PfCDPK1 kinase inhibitors, biochemical, TCAMS library (AID 1159585; cut-off not given, nearly all actives have IC50 up to about 0.98 µM;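 further: inhibitors leave more ATP so luminescence rises with inhibition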); conditions: recombinant PfCDPK1, Kinase-Glo ATP depletion luminescence
# [6] = target: Plasmodium falciparum protein kinase 6 (PK6, PF3D7_1337100) (UniProt Q8IDW1); experiment: PfPK6 kinase inhibitors, biochemical, TCAMS library (AID 1159586); conditions: recombinant PfPK6, Kinase-Glo ATP depletion luminescence
# [7] = target: Protein kinase 7 (PK7), Plasmodium falciparum 3D7 (PF3D7_0213400) (UniProt Q7YTF7); experiment: inhibition of Plasmodium PK7 catalytic activity – biochemical, TCAMS antimalarial set, Kinase-Glo luminescence (AID 1159587); conditions: recombinant PfPK7, Kinase-Glo ATP depletion luminescence
# [8] = target: Calcium-dependent protein kinase 4 (Plasmodium falciparum (isolate 3D7)) (UniProt Q8IBS5); experiment: PfCDPK4 kinase inhibitors, biochemical, TCAMS library (AID 1159588; cut-off not given, nearly all actives have IC50 up to about 0.91 µM); conditions: recombinant PfCDPK4, Kinase-Glo ATP depletion luminescence
# Calcium-dependent protein kinase 4 (Plasmodium falciparum (isolate 3D7)), sequence (Q8IBS5 whole entry, looked up): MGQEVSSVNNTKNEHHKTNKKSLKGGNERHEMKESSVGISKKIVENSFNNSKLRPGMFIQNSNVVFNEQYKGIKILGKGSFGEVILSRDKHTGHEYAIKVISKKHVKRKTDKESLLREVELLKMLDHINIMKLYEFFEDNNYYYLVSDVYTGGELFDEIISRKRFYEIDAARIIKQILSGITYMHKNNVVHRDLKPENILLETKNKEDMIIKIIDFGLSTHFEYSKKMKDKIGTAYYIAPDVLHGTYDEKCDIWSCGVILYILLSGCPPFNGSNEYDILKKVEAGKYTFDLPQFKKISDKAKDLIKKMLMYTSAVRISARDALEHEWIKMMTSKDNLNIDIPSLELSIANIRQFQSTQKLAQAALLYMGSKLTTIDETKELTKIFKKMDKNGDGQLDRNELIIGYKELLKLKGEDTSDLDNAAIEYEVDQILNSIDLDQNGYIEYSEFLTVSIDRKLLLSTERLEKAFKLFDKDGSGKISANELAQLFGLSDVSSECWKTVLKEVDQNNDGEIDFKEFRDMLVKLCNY
# Protein kinase 7 (PK7), Plasmodium falciparum 3D7 (PF3D7_0213400), sequence (Q7YTF7 1-343): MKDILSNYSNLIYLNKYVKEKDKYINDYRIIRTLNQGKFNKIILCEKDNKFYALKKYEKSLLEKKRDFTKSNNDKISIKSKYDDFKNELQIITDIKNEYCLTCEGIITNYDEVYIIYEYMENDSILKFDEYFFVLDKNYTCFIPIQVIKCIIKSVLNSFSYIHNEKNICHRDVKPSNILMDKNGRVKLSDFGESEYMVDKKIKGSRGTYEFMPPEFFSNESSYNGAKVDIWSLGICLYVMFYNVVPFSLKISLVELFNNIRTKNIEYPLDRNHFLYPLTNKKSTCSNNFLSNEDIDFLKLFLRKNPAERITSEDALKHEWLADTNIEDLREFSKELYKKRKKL
# L-lactate dehydrogenase (Plasmodium falciparum (isolate CDC / Honduras)), sequence (Q27743 whole entry, looked up): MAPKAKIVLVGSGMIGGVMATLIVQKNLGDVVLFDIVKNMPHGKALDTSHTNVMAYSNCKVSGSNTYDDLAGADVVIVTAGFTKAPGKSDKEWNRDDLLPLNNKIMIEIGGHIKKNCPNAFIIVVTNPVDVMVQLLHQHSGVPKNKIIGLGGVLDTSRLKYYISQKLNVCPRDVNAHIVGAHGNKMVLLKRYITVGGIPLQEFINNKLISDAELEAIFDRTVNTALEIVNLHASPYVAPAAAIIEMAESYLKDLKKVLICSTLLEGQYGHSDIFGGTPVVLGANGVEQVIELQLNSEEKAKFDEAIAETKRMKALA
# Plasmodium falciparum protein kinase 6 (PK6, PF3D7_1337100), sequence (Q8IDW1 1-305): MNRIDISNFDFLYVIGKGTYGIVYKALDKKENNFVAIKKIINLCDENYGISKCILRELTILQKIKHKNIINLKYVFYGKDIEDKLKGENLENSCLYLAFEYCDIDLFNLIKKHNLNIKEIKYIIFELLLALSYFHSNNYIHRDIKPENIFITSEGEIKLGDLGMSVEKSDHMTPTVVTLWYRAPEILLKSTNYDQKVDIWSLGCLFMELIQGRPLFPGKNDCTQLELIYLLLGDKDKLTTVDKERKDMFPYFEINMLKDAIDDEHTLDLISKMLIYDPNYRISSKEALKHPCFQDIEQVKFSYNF
# Calcium-dependent protein kinase 1 (Plasmodium falciparum (isolate 3D7)), sequence (P62344 whole entry, looked up): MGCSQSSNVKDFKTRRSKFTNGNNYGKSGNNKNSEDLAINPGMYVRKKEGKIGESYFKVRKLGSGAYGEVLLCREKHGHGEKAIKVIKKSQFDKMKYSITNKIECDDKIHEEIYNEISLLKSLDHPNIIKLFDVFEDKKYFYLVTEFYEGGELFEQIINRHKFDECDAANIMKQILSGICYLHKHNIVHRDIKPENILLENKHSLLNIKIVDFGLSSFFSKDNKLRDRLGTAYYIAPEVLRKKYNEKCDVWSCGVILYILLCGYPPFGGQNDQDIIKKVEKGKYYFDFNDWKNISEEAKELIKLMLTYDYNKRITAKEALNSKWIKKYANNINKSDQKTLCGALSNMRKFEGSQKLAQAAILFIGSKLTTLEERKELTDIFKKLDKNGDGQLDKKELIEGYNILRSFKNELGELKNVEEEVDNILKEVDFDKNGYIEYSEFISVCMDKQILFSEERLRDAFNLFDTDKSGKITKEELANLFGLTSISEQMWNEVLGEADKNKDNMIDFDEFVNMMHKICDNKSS
SMILES,growth inhibition [1],inhibition [2],inhibition [3],growth inhibition [4],outcome [5],outcome [6],outcome [7],outcome [8]
Cn1cncc1C(=O)Nc1cccc(-c2cccc(-c3nc4ccccc4[nH]3)c2)c1,35%,9%,3%,102% (active),inactive,inactive,inactive,inactive
Cc1nnsc1C(=O)Nc1cccc(-c2cccc(-c3nc4ccc(F)cc4[nH]3)c2)c1,45%,35%,3%,100% (active),inactive,inactive,inactive,inactive
Cc1ccc(C)c(NC(=O)Nc2ccc(C)c(-c3ccc(C(=O)Nc4ccncc4)cc3)c2)c1,59% (active),46%,-3%,98% (active),inactive,inactive,inactive,inactive
CC(=O)Nc1nc(C(=O)Nc2cccc(-c3ccc(-c4nc5c(C)cccc5[nH]4)s3)c2)cs1,67% (active),14%,-2%,101% (active),inactive,inactive,inactive,inactive
O=C1Nc2cccc3c2C1(CCCN1CCC(c2c[nH]c4cc(C(F)(F)F)ccc24)CC1)CCC3 (stereo not given),37%,91% (active),-2%,89% (active),inactive,inactive,inactive,inactive
O=c1[nH]c2ccc3[nH]cccc3c2c1C=Nc1ccc(Cn2ccnc2)cc1,85% (active),33%,1%,101% (active),inactive,inactive,inactive,inactive
COc1ccc2ccccc2c1CCCCN1CCN(CC(c2ccc(F)cc2)N2CCC2)CC1 (stereo not given),51% (active),51% (active),9%,98% (active),inactive,inactive,inactive,inactive
Cc1cccc(CN2CCCN(Cc3ccc(C(=O)Nc4ccc(Cl)cc4)cc3)CC2)c1,17%,54% (active),3%,92% (active),inactive,inactive,inactive,inactive
CN1CCC(C(=O)N(Cc2ccc(-c3ccc(CNCCc4ccc(S(C)(=O)=O)cc4)cn3)cc2)Cc2ccc3c(c2)OCO3)CC1,51% (active),16%,-3%,91% (active),inactive,inactive,inactive,inactive
O=C(Nc1cccc(C(F)(F)F)c1)N1CCOC(CCN2CCC(c3ccccc3)CC2)(c2ccc(Cl)c(Cl)c2)C1 (stereo not given),69% (active),15%,8%,87% (active),inactive,inactive,inactive,inactive
Cc1cccc2[nH]c(-c3ccc(-c4cccc(NC(=O)Nc5ccsc5)c4)cc3)nc12,24%,24%,8%,101% (active),inactive,inactive,inactive,inactive
CCC[C@@H]([C@@H](CC1CCCCC1)C(=O)NC(C(=O)Nc1nccs1)C(CC)c1ccccc1)N(O)C=O (stereo not given in full),19%,50% (active),-4%,89% (active),inactive,inactive,inactive,inactive
CN(CCO)Cc1cccc(-c2ccc(NC(=O)c3cccc(C#N)c3)cc2)c1,57% (active),23%,9%,97% (active),inactive,inactive,inactive,inactive
Cc1cc(C)c(C)c(OCCCON2C(N)=NC(N)=NC2(C)C)c1C,95% (active),64% (active),-4%,94% (active),inactive,inactive,inactive,inactive
c1ccc2c(C3CCN(CCCCOc4ccc5c(c4)CCN(CC4CC4)CC5)CC3)c[nH]c2c1,97% (active),74% (active),-8%,99% (active),inactive,inactive,inactive,inactive
CSc1cccc(NC(=O)c2cc3ccccc3oc2=O)c1,75% (active),-4%,4%,92% (active),inactive,inactive,inactive,inactive
Cc1cccc2c(C(=O)NC3CCN(Cc4ccccc4)CC3)cc(-c3cccnc3)nc12,10%,12%,-2%,81% (active),inactive,inactive,inactive,inactive
CN1CCN(c2cc(-c3cccnc3)nc(-c3ccncc3)n2)CC1,89% (active),11%,1%,100% (active),inactive,inactive,inactive,inactive
Cc1cccc(CC(N)=NCCCCCCN=C(N)Cc2cccc(C)c2)c1,97% (active),12%,3%,97% (active),inactive,inactive,inactive,inactive
O=c1cc(NCCCNCc2cc(Br)cs2)[nH]c2ccccc12,5%,11%,-2%,85% (active),inactive,inactive,inactive,inactive
